# In the library only some 21% were active in any assay of this set; here they are far more common.
# HCV inhibitor = qHTS Assay for Inhibitors of Hepatitis C Virus (HCV). Potency, µM (top dose mostly 41.8 µM), for inactives: at the top dose activity change, negative = inhibition, most hits filed as inhibitors. 340,000 compounds, 3.4% hits. AID 651820, 2012. Huh7.5.1 HCVcc-Cre infection, luciferase reporter, 44 h; further: potency means the concentration at half of the fitted maximal effect; on the % scale 0 is the no-effect control and ±100 the full control effect
#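 Cells (1,000/well) were plated 4 h before compound, then infected with HCVcc-Cre virus (~0.5 moi). After 44 h further culture, infection was read as luciferase luminescence following a 15 min substrate incubation at room temperature.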
# CHX counter = Cycloheximide Counterscreen for Small Molecule Inhibitors of Shiga Toxin | cell reporter, cycloheximide protein synthesis inhibition counterscreen | max response, % | 300,000 compounds, 12% hits | AID 2314, 2010; in the data active means max response mostly above about 13%, no sharp cut-off; inactive means mostly below about 14%; further: read at 38.3 µM for the half of the compounds with a filed dose; 0% is about no effect
# Pf growth 96h = Primary qHTS for delayed death inhibitors of the malarial parasite plastid, 96 hour incubation; P. falciparum luciferase reporter growth, 96 h; Potency, µM (highest dose often 28.7 µM), without a hit: at the highest dose activity change, negative = inhibition, most hits filed as inhibitors; 320,000 compounds, 6.9% hits; AID 504834, 2011; further: potency means the concentration at half of the fitted maximal effect; on the % scale 0 is the no-effect control and ±100 the full control effect
#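 Parasite growth measured via integrated firefly luciferase reporter in P. falciparum. Infected erythrocytes at 2% hematocrit, 0.05% parasitemia final were treated 96 hours at 37 C under 5% CO2, and luminescence was read.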
# Shiga toxin inh = A qHTS for Small Molecule Inhibitors of Shiga Toxin. AID 2315, 2010. inhibition, % at 38.7 µM. 290,000 compounds, 9.2% hits. Vero cells, Shiga toxin protein synthesis inhibition reporter; in the data active means inhibition mostly above about 28%, no sharp cut-off; inactive means mostly below about 43%; further: 0% is about no effect
# HCMV inh = qHTS Assay for inhibitors of the human cytomegalovirus (HCMV); HFF cells, HCMV-luciferase reporter, 72 h; active compounds read low; activity change, negative = inhibition, % at 57.5 µM; 410,000 compounds, 4.5% hits; in the data active means activity change below about -60%; inconclusive means no clear call, values can overlap the other calls; inactive means above about -39%; further: on the % scale 0 is the no-effect control and ±100 the full control effect
#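 HFF cells seeded 16 h at 37C, treated with compounds, infected with luciferase-reporter HCMV at MOI 1 PFU/cell; luciferase read at 72 h post infection, normalized to buffer-only and Salinomycin controls.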
# Pf growth 48h = Primary qHTS for delayed death inhibitors of the malarial parasite plastid, 48 hour incubation; AID 504832, 2011; 310,000 compounds, 5.9% hits; Potency, µM (titrated, usually from 28.7 µM), for the others: at the top dose activity change, negative = inhibition, actives largely listed as inhibitors; P. falciparum luciferase growth in erythrocytes, 48 h; further: potency means the concentration at half of the fitted maximal effect; on the % scale 0 is the no-effect control and ±100 the full control effect
#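 A one-generation exposure of luciferase-tagged malaria parasites in RPMI 1640/Albumax erythrocyte culture, 37 C and 5% CO2. Inhibition is inferred from decreased luminescence after adding detection reagent.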
# An asterisk follows results filed as active; ? = inconclusive; · = no result given. Unless noted, the call rests on the fitted dose curve; in most records, active means well fitted inhibition curve with a large enough effect; inconclusive means small, poorly fitted or top-dose-only effect, or another doubt; inactive means no such curve, though single readings can be large or run the other way.
SMILES,HCV inhibitor,CHX counter,Pf growth 96h,Shiga toxin inh,HCMV inh,Pf growth 48h
C#CCNC(=O)C[C@H]1C[C@@]2(C(=O)OC)C(=C[C@H](C(C)(C)C)O[C@@H]2C)N(CCc2ccc(OC)c(OC)c2)C1=O,·,·,·,·,-30,·
CC(NC(=O)c1sc2cc([N+](=O)[O-])ccc2c1Cl)C(C)(C)C (stereo not given),12%,-2,-17%,2,-26,?
CCOc1ccc(-c2nn(-c3ccccc3)cc2C2NC(=O)NC(C)=C2C(=O)OC(C)C)cc1 (stereo not given),·,·,·,·,-67*,·
COc1ccc(-n2c(Cc3cccn3C)nnc2SCC(=O)Nc2cccc(F)c2)cc1,-25%,15,?,11,-12,8.3µM*
Cc1cccc(OC(=O)c2cc(-c3ccc(Cl)cc3)on2)c1C,·,·,·,·,1,·
O=C(O)c1cc(N/N=C/c2c(O)ccc3ccccc23)ccc1Cl,10%,63*,160%,160*,207,254%
CCOc1ccc2nc(N(CCCN(C)C)C(=O)c3ccc4c(c3)CCCC4)sc2c1,?,1,5.9µM*,-13,-40,?
O=C(NC1CCN(S(=O)(=O)c2ccc(F)cc2)CC1)c1ccc(F)cc1,11%,-2,12µM*,-10,-22,20%
Cc1ccc(N2C(=O)C(CN(C)C)C2c2ccccc2)cc1 (stereo not given),-5%,-4,?,-7,-20,?
C#CCOCCOCCOCCNc1nc(N2CCN(C(=O)CCCCCCCCCCNC(=O)[C@@H](CCSC)n3cc(CCO)nn3)CC2)nc(N2CCN(C(=O)CCCCCCCCCCNC(=O)[C@@H]([C@H](C)O)n3cc(C)nn3)CC2)n1,-13%,·,0.17µM*,·,-72*,0.15µM*
CCN1CCN(C(c2ccc(C(F)(F)F)cc2)c2ccc3cccnc3c2O)CC1 (stereo not given),7.1µM*,3,?,21,-85*,·
CCOc1ccc(NC(=O)N2CCN(Cc3cc(=O)n4nc(-c5ccc(OC)cc5)sc4n3)CC2)cc1,·,·,·,·,5,·
Cc1noc(C)c1S(=O)(=O)N(C)C[C@@H]1OCc2cn(nn2)CCCC(=O)N([C@H](C)CO)C[C@H]1C,·,·,·,·,-14,·
O=C(CCNS(=O)(=O)c1ccccc1C(F)(F)F)NCCCc1ccccc1,7%,·,2%,·,47,13%
O=C(Nc1nnc(COc2ccccc2F)s1)Nc1ccccc1F,-10%,1,-1%,47,8,21%
CN(Cc1ccsc1)C(=O)CCc1nnc(CCCc2ccccc2)o1,-13%,47*,-25%,124*,2,-2%
CCOC(=O)c1sc(=NC(=O)c2ccc(F)cc2)n(C)c1C,10%,29*,113%,77*,146,226%
Cc1ccsc1C(=O)NCCc1nnc2ccccn12,?,31*,94%,72*,57,132%
CC(/C=N/NC(=O)c1cccc(F)c1)=C\c1ccccc1,?,51*,-3%,104*,91,?
Cc1ccc(C)c(NC(=O)C2CCN(c3cc(C)nc4c(-c5ccc(Cl)cc5)c(C)nn34)CC2)c1,·,·,·,·,5,·
O=C(N/N=C/c1ccc(O)cc1O)C(=O)N/N=C/c1ccc(O)cc1O,-2%,-2,-1%,1,0,?
Nc1ccc(S(=O)(=O)N2CCc3ccccc32)cc1,8%,-2,?,23,47,203%
COc1ccc(-n2cc(-c3ccccc3)[n+]3c2CCCCC3)cc1,?,-2,0.93µM*,-7,-90*,1µM*
CN(C)CCCN(C(=O)c1ccc2c(c1)CCCC2)c1nc2ccc(Cl)cc2s1,7.9µM*,-8,1.9µM*,-3,-79*,8.3µM*
COc1ccccc1CNC(=O)CSc1ccc(C(=O)Nc2ccccc2OC)cc1[N+](=O)[O-],1%,-1,16%,-11,46,-23%
Cn1cc(C(=O)NCCc2ccccc2)c(=O)c2cc(S(=O)(=O)N3CCCCC3)ccc21,·,·,·,·,18,·
O=c1ccc(-c2ccccc2)nn1Cc1ccc(Cl)cc1,-22%,·,·,·,-36,·
O=C(Oc1ccc(/C=N/Nc2ccccc2)cc1)c1ccccc1,1%,22*,-58%,75*,96,?
